# Results published in PubChem BioAssay.
# Values joined by “and” are separate entries in the source; they are usually repeats but may differ in a detail not shown here. Equal entries are not always repeated. Results filed as inconclusive are left out. For part of these data: Potency and affinity values are given separately. Active and inactive are the calls of the source. Cut-off read from the data, not from the text of the source, unless noted: active = inhibition above about 80%; inactive = the rest.
# Experiments:
# [1] = circadian clock period modulators, cell-based, LOPAC library, luminescence reporter (AID 2774; call rule not given here;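 note: values are relative to mean of DMSO wells on each plate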); conditions: circadian reporter cells, at 7 µM, actives lie on both sides
# [2] = test system: Aerobactin synthetase IucA (Klebsiella pneumoniae); assay: IucA aerobactin synthetase inhibitors, biochemical, Tocris library, absorbance (AID 1345561; call rule not given here;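 note: 100% = enzyme without compound and 0% = no enzyme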); conditions: purified IucA enzyme assay, absorbance (OD) read-out; stronger effect = lower value;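 tested at 8 µM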
# [3] = CRL2098 osteosarcoma cell growth inhibition, synergistic combos for chromothripsis tumors, BGB or cisplatin IC20 combos (AID 1671454); conditions: CRL2098 osteosarcoma cells, drug combinations, stronger effect = higher value;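 note: cells exposed for 96 h before readout; 0% = vehicle DMSO and 100% = killing by high DMSO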
# [4] = HD-MB03 medulloblastoma cell growth inhibition, synergistic combos for chromothripsis tumors, BGB or cisplatin IC20 combos (AID 1671455; in the data active = inhibition above about 83%;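 note: 0% = vehicle DMSO and 100% = high DMSO as cytotoxic control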); conditions: HD-MB03 medulloblastoma cells, stronger effect = higher value
# [5] = UWB1.289 ovarian carcinoma cell growth inhibition, synergistic combos for chromothripsis tumors, BGB or cisplatin combos (AID 1671456); conditions: UWB1.289 ovarian carcinoma cells, stronger effect = higher value;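 note: cells exposed to compound for four days; 0% = vehicle DMSO and 100% = killing by high DMSO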
# [6] = LFS_MB_2R medulloblastoma cell growth inhibition, synergistic combos for chromothripsis tumors, cisplatin combos (AID 1671457); conditions: LFS_MB_2R medulloblastoma cells, stronger effect = higher value;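 note: cells exposed to compound for four days before readout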
# [7] = UWB1.289_BRCA1 ovarian cancer growth, cell-based, BGB or cisplatin combinations (AID 1671459); conditions: UWB1.289 BRCA1 ovarian carcinoma, drug combinations, stronger effect = higher value
# [8] = human astrocyte viability loss, single and combined drugs, cytotoxicity control for chromothriptic childhood tumor combination screen, cell-based, BGB or cisplatin IC20 combos (AID 1671460); conditions: Human astrocytes, drug combinations, stronger effect = higher value;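 note: cells exposed to compounds for 96 hours before viability readout; 0% = vehicle and 100% = killing control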
# [9] = target: ATP-dependent translocase ABCB1 (Homo sapiens) (UniProt P08183); assay: MDR1 (ABCB1) efflux transporter inhibition, cell-based (AID 377; in the data active = fluorescence slope change above about 50%); conditions: MDR1-expressing cells, fluorescent substrate accumulation slope; stronger effect = higher value; concentration not given here
# Chain of ATP-dependent translocase ABCB1 (Homo sapiens) (P08183 whole entry, looked up): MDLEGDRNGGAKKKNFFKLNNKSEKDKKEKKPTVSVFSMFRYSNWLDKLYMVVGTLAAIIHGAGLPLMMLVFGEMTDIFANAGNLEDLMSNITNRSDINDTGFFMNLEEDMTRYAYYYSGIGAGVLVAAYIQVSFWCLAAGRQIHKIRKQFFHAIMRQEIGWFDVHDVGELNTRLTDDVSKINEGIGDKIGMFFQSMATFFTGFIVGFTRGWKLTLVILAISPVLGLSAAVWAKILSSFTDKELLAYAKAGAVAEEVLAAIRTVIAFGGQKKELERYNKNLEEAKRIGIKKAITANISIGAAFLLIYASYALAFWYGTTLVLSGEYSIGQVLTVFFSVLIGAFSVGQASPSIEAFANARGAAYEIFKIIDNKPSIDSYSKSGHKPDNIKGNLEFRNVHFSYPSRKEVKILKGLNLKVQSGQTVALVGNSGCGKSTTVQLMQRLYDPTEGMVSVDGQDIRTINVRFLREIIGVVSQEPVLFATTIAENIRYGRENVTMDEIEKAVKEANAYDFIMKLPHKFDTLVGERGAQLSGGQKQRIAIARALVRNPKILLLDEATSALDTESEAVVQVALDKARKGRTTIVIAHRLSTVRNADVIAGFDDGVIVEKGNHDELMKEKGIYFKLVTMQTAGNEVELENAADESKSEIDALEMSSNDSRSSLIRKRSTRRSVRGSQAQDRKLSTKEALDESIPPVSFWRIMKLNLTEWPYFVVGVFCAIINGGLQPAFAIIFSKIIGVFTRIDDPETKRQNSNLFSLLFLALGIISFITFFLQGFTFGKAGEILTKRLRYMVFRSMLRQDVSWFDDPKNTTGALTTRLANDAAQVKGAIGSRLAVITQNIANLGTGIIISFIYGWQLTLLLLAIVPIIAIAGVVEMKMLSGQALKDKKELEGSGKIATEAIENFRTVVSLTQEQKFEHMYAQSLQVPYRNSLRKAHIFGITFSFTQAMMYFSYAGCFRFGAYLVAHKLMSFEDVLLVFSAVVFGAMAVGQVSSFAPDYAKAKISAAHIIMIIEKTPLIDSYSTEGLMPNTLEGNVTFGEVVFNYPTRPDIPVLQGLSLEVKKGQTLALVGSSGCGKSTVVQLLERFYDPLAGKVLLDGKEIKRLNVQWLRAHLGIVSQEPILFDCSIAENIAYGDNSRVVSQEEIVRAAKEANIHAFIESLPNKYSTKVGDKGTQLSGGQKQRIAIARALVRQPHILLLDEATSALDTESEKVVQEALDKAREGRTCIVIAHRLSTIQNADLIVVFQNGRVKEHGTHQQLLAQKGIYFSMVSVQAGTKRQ
# [10] = antimalarial activity against Dd2 strain (AID 2302;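 active = growth inhibition above 50% at the single 2 µM test dose, taken to imply half-maximal potency below 2 µM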;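 note: 0% = DMSO untreated growth and 100% = chloroquine plus artemisinin killed control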); conditions: P. falciparum Dd2 in RBCs, LDH growth readout, 72 h; at 2 µM; stronger effect = higher value
# [11] = target: L-lactate dehydrogenase (Plasmodium falciparum (isolate CDC / Honduras)) (UniProt Q27743); assay: PfLDH activity inhibition – cell lysate, 3D7 strain, counter-screen for P. falciparum growth inhibition project (AID 2304; call rule not given here;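 note: 0% = vehicle and 100% = reference inhibitor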); conditions: P. falciparum 3D7 crude extract, LDH APAD/NBT absorbance; at 2 µM; stronger effect = higher value
# Chain of L-lactate dehydrogenase (Plasmodium falciparum (isolate CDC / Honduras)) (Q27743 whole entry, looked up): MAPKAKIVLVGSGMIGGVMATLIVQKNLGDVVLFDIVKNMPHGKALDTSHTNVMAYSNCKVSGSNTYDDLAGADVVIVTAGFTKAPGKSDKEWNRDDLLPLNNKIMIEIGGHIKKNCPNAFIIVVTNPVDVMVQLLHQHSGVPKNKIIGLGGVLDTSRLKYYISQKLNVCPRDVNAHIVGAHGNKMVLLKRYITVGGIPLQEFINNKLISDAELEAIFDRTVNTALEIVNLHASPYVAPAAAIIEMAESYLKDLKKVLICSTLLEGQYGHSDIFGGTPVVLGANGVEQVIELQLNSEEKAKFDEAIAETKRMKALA
# [12] = inhibition of 3D7 malaria parasite growth – strain 3D7 (AID 2306; call rule not given here;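 note: 0% = DMSO wells and 100% = chloroquine plus artemisinin control wells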); conditions: P. falciparum 3D7 erythrocytic growth, LDH absorbance, 72 h; at 2 µM; stronger effect = higher value
# [13] = target: Calcium-dependent protein kinase 1 (Plasmodium falciparum (isolate 3D7)) (UniProt P62344); assay: PfCDPK1 kinase inhibitors, biochemical, TCAMS library (AID 1159585; cut-off not given, nearly all actives have IC50 up to about 0.98 µM;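 note: inhibitors leave more ATP so luminescence rises with inhibition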); conditions: recombinant PfCDPK1, Kinase-Glo ATP depletion luminescence
# Chain of Calcium-dependent protein kinase 1 (Plasmodium falciparum (isolate 3D7)) (P62344 whole entry, looked up): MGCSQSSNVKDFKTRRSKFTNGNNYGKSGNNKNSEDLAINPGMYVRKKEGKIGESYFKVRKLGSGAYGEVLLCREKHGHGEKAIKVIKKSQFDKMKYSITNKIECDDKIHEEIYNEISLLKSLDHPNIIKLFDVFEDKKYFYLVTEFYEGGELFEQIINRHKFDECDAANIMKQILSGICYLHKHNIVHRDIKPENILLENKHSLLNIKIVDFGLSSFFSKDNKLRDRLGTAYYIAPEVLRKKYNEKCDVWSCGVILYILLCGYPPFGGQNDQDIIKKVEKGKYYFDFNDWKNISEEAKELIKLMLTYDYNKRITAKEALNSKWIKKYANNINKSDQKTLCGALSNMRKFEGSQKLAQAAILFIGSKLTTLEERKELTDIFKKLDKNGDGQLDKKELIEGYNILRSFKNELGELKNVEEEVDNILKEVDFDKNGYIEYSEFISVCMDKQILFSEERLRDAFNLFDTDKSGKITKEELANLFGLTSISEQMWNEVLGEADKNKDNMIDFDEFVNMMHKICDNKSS
# [14] = target: Plasmodium falciparum protein kinase 6 (PK6, PF3D7_1337100) (UniProt Q8IDW1); assay: PfPK6 kinase inhibitors, biochemical, TCAMS library (AID 1159586; call rule not given here); conditions: recombinant PfPK6, Kinase-Glo ATP depletion luminescence
# Chain of Plasmodium falciparum protein kinase 6 (PK6, PF3D7_1337100) (Q8IDW1 1-305): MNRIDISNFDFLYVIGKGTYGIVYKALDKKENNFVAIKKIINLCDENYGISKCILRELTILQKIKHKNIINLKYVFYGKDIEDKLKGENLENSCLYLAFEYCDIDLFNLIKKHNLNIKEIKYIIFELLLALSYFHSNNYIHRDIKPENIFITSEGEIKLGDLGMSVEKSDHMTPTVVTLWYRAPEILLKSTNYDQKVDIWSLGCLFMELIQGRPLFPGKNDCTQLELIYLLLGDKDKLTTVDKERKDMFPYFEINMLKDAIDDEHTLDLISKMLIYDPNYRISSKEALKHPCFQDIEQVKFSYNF
# [15] = target: Protein kinase 7 (PK7), Plasmodium falciparum 3D7 (PF3D7_0213400) (UniProt Q7YTF7); assay: inhibition of Plasmodium PK7 catalytic activity – biochemical, TCAMS antimalarial set, Kinase-Glo luminescence (AID 1159587; call rule not given here); conditions: recombinant PfPK7, Kinase-Glo ATP depletion luminescence
# Chain of Protein kinase 7 (PK7), Plasmodium falciparum 3D7 (PF3D7_0213400) (Q7YTF7 1-343): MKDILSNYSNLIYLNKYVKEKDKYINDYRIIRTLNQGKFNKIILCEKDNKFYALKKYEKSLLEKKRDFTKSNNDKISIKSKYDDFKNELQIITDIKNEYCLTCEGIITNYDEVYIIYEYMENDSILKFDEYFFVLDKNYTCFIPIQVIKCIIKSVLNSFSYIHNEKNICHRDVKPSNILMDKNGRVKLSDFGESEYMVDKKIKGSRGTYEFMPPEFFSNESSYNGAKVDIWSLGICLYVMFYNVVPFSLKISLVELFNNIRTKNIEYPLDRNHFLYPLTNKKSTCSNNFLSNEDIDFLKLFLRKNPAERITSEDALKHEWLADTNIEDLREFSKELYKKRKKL
# [16] = growth inhibition of DIPG glioma cells, dose response, cell-based, SU-DIPG-XIII, MIPE5.0, CellTiter-Glo, qHTS (AID 1347064; cut-off not given, nearly all actives have AC50 up to about 23 µM;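 for AC50: cells exposed to compound for 48 hours before the viability read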); conditions: SU-DIPG-XIII viability, CellTiter-Glo ATP luminescence
# [17] = liver-stage malaria parasite growth inhibition, primary screen, cell-based, HepG2, luciferase luminescence, HepG2 viability (AID 624349; in the data active = parasite load remaining mostly below about 12%, no sharp cut-off; inactive = mostly above about 10%;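 note: 100% = mean of DMSO negative control wells on the same plate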); conditions: P. berghei liver stage in HepG2, luciferase luminescence, concentration not given here; parasite load remaining: stronger effect = lower value; viability: measured here: HepG2 viability without parasites
# [18] = test system: Neuropilin-2 / VEGF-C interaction (human); assay: inhibitors of NRP2–VEGF-C binding, biochemical, microplate binding format, z-score (AID 743281; call rule not given here); conditions: microplate NRP2/VEGF-C binding assay; stronger effect = lower value
# [19] = modifiers of HSF1 nuclear foci, imaging, Selleck Cancer Library (AID 1347162; in the data active = plate-normalised HSF1 focus index below about 0.46); conditions: human cells, at 10 µM; SSMD: measured here: HSF1 foci SSMD mean; cell count: measured here: cell number; plate-normalised HSF1 focus index: stronger effect = lower value
# [20] = inhibitors of Cryptococcus chitosan production, flow cytometry, Cibacron Brilliant Red staining (AID 1347148; call rule not given here;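 note: compound exposure lasted three days at 37 degrees C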); conditions: Cryptococcus neoformans chitosan, stronger effect = lower value; at 99.1 µM unless noted
# [21] = measured here: combination with BGB at IC20, at 0.5 µM
# [22] = measured here: combination with cisplatin at IC20, at 0.5 µM
# [23] = measured here: combo with BGB at IC20, at 0.5 µM
# [24] = measured here: combo with cisplatin at IC20, at 0.5 µM
# [25] = measured here: inhibition with BGB combination, at 0.05 µM
# [26] = measured here: inhibition with cisplatin combination, at 0.05 µM
# [27] = measured here: combination with cisplatin, at 0.5 µM
# [28] = measured here: combination with cisplatin, at 5 µM
# [29] = BGB combination, concentration series, at 5 µM
# [30] = cisplatin combination, concentration series, at 5 µM
# [31] = measured here: combo with BGB IC20, at 0.5 µM
# [32] = measured here: combo with cisplatin IC20, at 0.5 µM
compound,measurement,setting,value
Nc1nc2c(ncn2COCCO)c(=O)[nH]1,period change,[1],-0.035 h (inactive)
same,remaining activity,[2],117% (inactive)
same,inhibition,[3]; at 0.5 µM,-82.3% (inactive) and -42.2% (inactive)
same,inhibition,[3]; [21],-65.6% and -27.8%
same,inhibition,[3]; [22],-92.2% and -76%
same,inhibition,[4]; at 0.5 µM,-9.51% (inactive) and -3.72% (inactive)
same,inhibition,[4]; [23],-2.11% and -3.06%
same,inhibition,[4]; [24],-19.5% and -6.04%
same,inhibition,[5]; at 0.5 µM,-7.84% (inactive) and 5.52% (inactive)
same,inhibition,[5]; [25],-9.01% and -4.82%
same,inhibition,[5]; [26],-11.4% and 12.5%
same,inhibition,[6]; at 0.5 µM,-16.1% (inactive) and -6.37% (inactive)
same,inhibition,[6]; [27],-14.9% and -19.4%
same,inhibition,[6]; [28],-76% and -8.06%
same,inhibition,[7]; [29],-23.1% and 1.37%
same,inhibition,[7]; at 0.5 µM,-9.4% (inactive) and 8.78% (inactive)
same,inhibition,[7]; [30],-14.8% and -13.6%
same,inhibition,[8]; at 0.5 µM,-9.43% (inactive) and 7.59% (inactive)
same,inhibition,[8]; [31],-2.39% and 2.09%
same,inhibition,[8]; [32],-29.6% and 5.16%
N=C(N)c1ccc(OCCCCCOc2ccc(C(=N)N)cc2)cc1,fluorescence slope change,[9],28.9% (inactive)
same,growth inhibition,[10],98% (active)
same,inhibition,[11],-2% (inactive)
same,growth inhibition,[12],99% (active)
same,outcome,[13],inactive
same,outcome,[14],inactive
same,outcome,[15],inactive
CN(C)CCCN1c2ccccc2CCc2ccc(Cl)cc21,fluorescence slope change,[9],179% (active)
same,period change,[1],-0.12 h (inactive)
same,remaining activity,[2],96.8% (inactive)
same,outcome,[16],inactive
CCN(CCO)CCCC(C)Nc1ccnc2cc(Cl)ccc12 (centres undefined),growth inhibition,[10],0% (inactive)
same,inhibition,[11],-1% (inactive)
same,growth inhibition,[12],99% (active)
same,parasite load remaining,[17],156% (inactive) and 84.1% (inactive)
same,viability,[17],88.4% and 102%
same,outcome,[13],inactive
same,outcome,[14],inactive
same,outcome,[15],inactive
same,outcome,[16],inactive
Oc1c(Cl)cc(Cl)c2cccnc12,parasite load remaining,[17],-2.47% (inactive) and 0.685% (inactive)
same,viability,[17],56.8% and 69.6%
same,AC50,[16],11.8 µM (active)
N[C@@H]1CONC1=O,period change,[1],0.11 h (inactive)
same,z-score,[18],-0.138 (inactive)
same,outcome,[16],inactive
CC(=O)OCC(CCn1cnc2cnc(N)nc21)COC(C)=O,z-score,[18],-0.315 (inactive)
same,inhibition,[3]; at 0.5 µM,-1.73% (inactive)
same,inhibition,[3]; [21],-9.88%
same,inhibition,[3]; [22],-30.1%
same,inhibition,[4]; at 0.5 µM,-9.43% (inactive)
same,inhibition,[4]; [23],-6.57%
same,inhibition,[4]; [24],-14.8%
same,inhibition,[5]; at 0.5 µM,5.6% (inactive)
same,inhibition,[5]; [25],-6.88%
same,inhibition,[5]; [26],-9.39%
same,inhibition,[6]; at 0.5 µM,-19.1% (inactive)
same,inhibition,[6]; [27],-22.6%
same,inhibition,[6]; [28],-72.7%
same,inhibition,[7]; [29],-1.67%
same,inhibition,[7]; at 0.5 µM,-3.29% (inactive)
same,inhibition,[7]; [30],11.9%
same,inhibition,[8]; at 0.5 µM,8.43% (inactive)
same,inhibition,[8]; [31],10.6%
same,inhibition,[8]; [32],-5.87%
O=C1c2c(O)ccc(O)c2C(=O)c2c(NCCNCCO)ccc(NCCNCCO)c21,period change,[1],-1.74 h (active)
same,AC50,[16],10.5 µM (active)
same,SSMD,[19],-1.6
same,cell count,[19],7320
same,plate-normalised HSF1 focus index,[19],0.898 (inactive)
same,inhibition,[3]; at 0.5 µM,7.34% (inactive)
same,inhibition,[3]; [21],20.4%
same,inhibition,[3]; [22],-13.9%
same,inhibition,[4]; at 0.5 µM,88% (active)
same,inhibition,[4]; [23],86.5%
same,inhibition,[4]; [24],84.8%
same,inhibition,[5]; at 0.5 µM,64.9% (inactive)
same,inhibition,[5]; [25],-29.8%
same,inhibition,[5]; [26],-25.8%
same,inhibition,[6]; at 0.5 µM,-5.4% (inactive)
same,inhibition,[6]; [27],20.8%
same,inhibition,[6]; [28],92.5%
same,inhibition,[7]; [29],105%
same,inhibition,[7]; at 0.5 µM,63.4% (inactive)
same,inhibition,[7]; [30],104%
same,inhibition,[8]; at 0.5 µM,68.8% (inactive)
same,inhibition,[8]; [31],69.1%
same,inhibition,[8]; [32],56.7%
COc1ccc(Cl)cc1C(=O)NCCc1ccc(S(=O)(=O)NC(=O)NC2CCCCC2)cc1,fluorescence slope change,[9],105% (active)
same,period change,[1],0.16 h (inactive)
same,remaining activity,[2],104% (inactive)
same,fold fluorescence,[20],3.32 [at 101.2 µM] (inactive)
CC(C)Cc1ccc(C(C)C(=O)O)cc1 (centres undefined),period change,[1],0.16 h (inactive)
same,outcome,[16],inactive
CCOC(=O)C1=C(C)NC(C)=C(C(=O)OC)C1c1cccc([N+](=O)[O-])c1 (centres undefined),period change,[1],0.21 h (inactive)
same,z-score,[18],0.0382 (inactive)
same,remaining activity,[2],111% (inactive)
same,fold fluorescence,[20],5.19 [at 138.7 µM] (inactive)
CC(=O)CC(c1ccccc1)c1c(O)c2ccccc2oc1=O (centres undefined),parasite load remaining,[17],43.1% (inactive) and 79.3% (inactive) and 42.7% (inactive)
same,viability,[17],95.3% and 65.5% and 98.1%
S=c1nc[nH]c2nc[nH]c12,parasite load remaining,[17],27.1% (inactive) and 38.1% (inactive) and 20.6% (inactive)
same,viability,[17],73.4% and 55.1% and 57.4%
same,inhibition,[3]; at 0.5 µM,-2.69% (inactive) and -57.6% (inactive) and -53.9% (inactive)
same,inhibition,[3]; [21],-5.16% and -41% and -65.5%
same,inhibition,[3]; [22],-32% and -63.9% and -65.9%
same,inhibition,[4]; at 0.5 µM,-4.55% (inactive) and -3.29% (inactive) and -17.6% (inactive)
same,inhibition,[4]; [23],-4.3% and -15.6% and -16.3%
same,inhibition,[4]; [24],-5.54% and 2.44% and -26.8%
same,inhibition,[5]; at 0.5 µM,57.7% (inactive) and 56.2% (inactive) and 56.1% (inactive)
same,inhibition,[5]; [25],-14.8% and -13.6% and -15.6%
same,inhibition,[5]; [26],-7.08% and -3.38% and -9.93%
same,inhibition,[6]; at 0.5 µM,-7.19% (inactive) and -1.38% (inactive) and -2.98% (inactive)
same,inhibition,[6]; [27],-15.5% and -27.1% and 4.18%
same,inhibition,[6]; [28],-9.32% and -12.4% and -4.44%
same,inhibition,[7]; [29],95.7% and 91.5% and 93.1%
same,inhibition,[7]; at 0.5 µM,63.6% (inactive) and 53.4% (inactive) and 47.8% (inactive)
same,inhibition,[7]; [30],100% and 93.5% and 94.9%
same,inhibition,[8]; at 0.5 µM,13.8% (inactive) and -4.07% (inactive) and -10.8% (inactive)
same,inhibition,[8]; [31],14.2% and -8.32% and -0.26%
same,inhibition,[8]; [32],3.43% and 3.12% and -27.4%
CCCc1cc(=O)[nH]c(=S)[nH]1,fluorescence slope change,[9],-6.8% (inactive)
same,outcome,[16],inactive
N[C@@H](Cc1cc(I)c(Oc2cc(I)c(O)c(I)c2)c(I)c1)C(=O)O,fluorescence slope change,[9],62.7% (active)
same,outcome,[16],inactive
CC1=NS(=O)(=O)c2cc(Cl)ccc2N1,fluorescence slope change,[9],82.3% (active)
same,period change,[1],0.13 h (inactive)
same,z-score,[18],-0.142 (inactive)
same,remaining activity,[2],104% (inactive)
same,fold fluorescence,[20],4.83 [at 216.8 µM] (inactive)
